Experimental data: PubChem BioAssay (NCI)
The panel holds about 83,000 compounds, 20% with a hit somewhere; the sample as a whole holds those more often.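 96-well plates, one dose, 48 hours. Percent growth reported; active if below 10.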 Values without a mark were called inactive. Activity calls are given as the source filed them.

Assays:
Assay in all cases: NCI-60 one-dose screen, 48 h (100 = growth as untreated, 0 = no growth, -100 = all killed)
Conditions in all cases: 10 µM unless noted
NCI-H23 lung = system: NCI-H23 lung
NCI-H226 lung = system: NCI-H226 lung
NCI-H322M lung = system: NCI-H322M lung
HOP-62 NSCLC = system: HOP-62 NSCLC
NCI-H460 lung = system: NCI-H460 lung
HOP-92 NSCLC = system: HOP-92 NSCLC
NCI-H522 lung = system: NCI-H522 lung
A549/ATCC NSCLC = system: A549/ATCC NSCLC
786-0 renal = system: 786-0 renal
COLO 205 colon = system: COLO 205 colon
DU-145 prostate = system: DU-145 prostate
K-562 leukemia = system: K-562 leukemia
MALME-3M melanoma = system: MALME-3M melanoma
MDA-MB-231 breast = system: MDA-MB-231 breast
SF-268 CNS = system: SF-268 CNS
SF-295 CNS = system: SF-295 CNS
SF-539 CNS = system: SF-539 CNS
UACC-257 melanoma = system: UACC-257 melanoma
M14 melanoma = system: M14 melanoma
RXF 393 renal = system: RXF 393 renal

SMILES | growth (NCI-H23 lung) | growth (NCI-H226 lung) [%] | growth (NCI-H322M lung) | growth (HOP-62 NSCLC) | growth (NCI-H460 lung) | growth (HOP-92 NSCLC) | growth (NCI-H522 lung) | growth (A549/ATCC NSCLC) | growth (786-0 renal) | growth (COLO 205 colon) | growth (DU-145 prostate) [%] | growth (K-562 leukemia) | growth (MALME-3M melanoma) | growth (MDA-MB-231 breast) | growth (SF-268 CNS) | growth (SF-295 CNS) | growth (SF-539 CNS) | growth (UACC-257 melanoma) | growth (M14 melanoma) | growth (RXF 393 renal)
CC1=NN(c2cccc(S(N)(=O)=O)c2)C(=O)C1 | 87.8% | 90.3 | 96.9% | 97.7% | 103% | -30.8% (active) | 113% | 87.4% | 100% | 108% | 100 | 99.4% | 89.9% | 97.1% | 91.6% | 87.8% | 91.5% | 124% | 95.3% | 
CC1(C)C(N(O)C(=O)Nc2ccc(Cl)cc2)N(c2ccc(Cl)cc2)C(=O)N1CC(=O)N/N=C/C=C/c1ccc([N+](=O)[O-])o1 (configuration not stated) | 3.01% (active) | 25.8 | 49% | 36.8% | -13.1% (active) | -30.9% (active) | -88.5% (active) | 6.98% (active) | -48.9% (active) | -81.3% (active) | 12.5 | 13.1% | -42.6% (active) | -48.7% (active) |  | 54.9% | -73.3% (active) | -33.7% (active) | -65.6% (active) | -77.9% (active)
CCN(CC)Cc1cc(Nc2ccnc3cc(Cl)ccc23)cc(-c2ccc(Cl)cc2)c1O | 24% | 17.6 | 5.72% (active) | -46.1% (active) | 3.23% (active) | -8.91% (active) | 35.3% | 20.7% | 55% | 55.8% | 26.1 | 18.8% | 10% (active) | 48.7% | 8.65% (active) |  | -25.6% (active) | 10.5% | 10.2% | 46.4%
CC(=O)[C@@]1(O)[C@H](C)C[C@H]2[C@@H]3C=C(C)C4=Cc5c(cnn5-c5ccccc5)C[C@]4(C)[C@H]3[C@@H](O)C[C@@]21C | 32.4% | 63.3 | 75.9% | 34.8% | -20.5% (active) | 13.2% | -2.67% (active) | 14.5% | -9.28% (active) | -23.8% (active) | 54.6 | -60.9% (active) | 41.8% | 26.1% | 27.9% | -49.1% (active) | -21.8% (active) | 54.6% | 43.7% | 
COc1ccc(C2C3=C(COC3=O)N(CCO)c3cc(OC)c(OC)cc32)cc1 (configuration not stated) | 106% | 101 | 104% | 95.7% | 105% | 86.9% | 92.8% | 108% | 96.3% | 110% | 113 | 82.5% |  | 112% | 101% | 110% | 105% | 116% | 108% | 114%
NS(=O)(=O)c1ccc(N2N=C(c3ccc(Br)cc3)CC2c2cn(-c3ccccc3)nc2-c2ccc(Cl)cc2)cc1 (configuration not stated) | 88.3% | 103 | 92.5% | 98.2% | 81.6% | 157% | 89.9% | 76.8% | 97.9% | 86.3% | 94.7 | 63% |  | 99% | 84.7% | 92.7% | 104% | 96.7% | 83.7% | 88.9%
COc1cc(C)cc2oc3oc(=O)c(-c4csc(-c5cc6ccccc6oc5=O)n4)cc3c(=O)c12 | 101% | 102 | 105% | 103% | 106% | 105% | 103% | 114% | 106% | 119% | 113 | 112% | 105% | 99.5% | 105% |  | 99.3% | 115% | 104% | 102%
CCc1ccc2c(c1)N(CCO)C1=C(C(=O)OC1)C2c1cccc(Cl)c1 (configuration not stated) | 38.8% | 32.4 | 39.4% | 31.7% | 10.8% | 93.4% | -22% (active) | 26.6% | 32.8% | 2.49% (active) | 11.3 | 13.3% |  | 30.8% | 44.9% | -15.6% (active) | -12.6% (active) | 62.2% | 4.38% (active) | 10.1%
